ELG1 repair inh – blocks ELG1-dependent DNA repair in HEK293T cells; Potency, µM (top dose mostly 46.1 µM), for the others: at the top dose activity change, negative = inhibition, most hits filed as inhibitors; HEK293T ELG1-luciferase reporter, luminescence, 16 h; DNA damage induced by 5-fluorouridine; AID 504467; 330,000 tested, 2.3% active; note: % is set by controls: 0 for no effect and ±100 for the full control effect; nearly all actives have a fitted effect of over 55% in size
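Luminescence from the luciferase reporter, measured 30 min after ONE-Glo reagent at room temperature, was the read-out. Beforehand, 2,000 cells per well were exposed for 16 hr at 37 °C to 5-fluorouridine together with compound or vehicle.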
Rab9 prom act – Rab9 promoter activation; Huh7 Rab9 promoter-luciferase reporter, luminescence, 24 h; Potency, µM (titrated, usually from 9.22 µM), for inactives: top-dose activation, negative = inhibition, most hits filed as activators; 320,000 tested, 2.8% active; AID 485297; note: % of control where 0% means no effect; nearly all actives have a fitted effect of over 60% in size
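Rab9 promoter-driven luciferase in stably transfected Huh7 cells; 1500 cells/well rested 2 h, exposed to compound in DMSO for 24 h at 37 °C, 5% CO2. Luminescence read 10 min after adding luciferase reagent at ambient temperature.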
ELG1 genotox – genotoxicity induction in ELG1-luciferase HEK293T cells. HEK293T ELG1-luciferase reporter, luminescence, 16 h. Potency, µM (series often up to 46 µM), inactives show at the top dose activity change, positive = activation, hits mostly activators. 330,000 tested, 1.3% active; note: % of control where 0% means no effect; nearly all actives have a fitted effect of over 60% in size
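HEK293T cells expressing luciferase-tagged ELG1 were treated with compound or DMSO for 16 hr at 37°C. Luciferase activity was then read after 30 min with ONE-Glo at room temperature; rising signal flags genetic stress.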
NPC1 promoter act – NPC1 promoter activation | 320,000 tested, 2.4% active | Huh7 NPC1 promoter luciferase reporter, 24 h | Potency, µM (highest dose often 9.22 µM), for inactives: at the top dose activation, actives largely listed as activators; note: % of control where 0% means no effect; nearly all actives have a fitted effect of over 60% in size
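Huh7 reporter cells (NPC1 promoter driving luciferase) are dosed with compound for 24 h at 37 °C, 5% CO2; luciferase detection reagent is then added and luminescence measured after 10 min at ambient temperature.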
FLuc counter – inhibits or activates purified firefly luciferase, miR-21 counter-screen; purified FLuc, Km substrates, luminescence inhibition; AID 588342; Potency, µM (top dose mostly 57.5 µM), inactives show at the highest dose activity change, negative = inhibition, most hits filed as inhibitors; P08659; 360,000 tested, 6.9% active;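 note: plate controls were vehicle for no effect and reference inhibitor for full effect; nearly all actives have a fitted effect of over 55% in size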
Target sequence (P08659 whole entry, looked up): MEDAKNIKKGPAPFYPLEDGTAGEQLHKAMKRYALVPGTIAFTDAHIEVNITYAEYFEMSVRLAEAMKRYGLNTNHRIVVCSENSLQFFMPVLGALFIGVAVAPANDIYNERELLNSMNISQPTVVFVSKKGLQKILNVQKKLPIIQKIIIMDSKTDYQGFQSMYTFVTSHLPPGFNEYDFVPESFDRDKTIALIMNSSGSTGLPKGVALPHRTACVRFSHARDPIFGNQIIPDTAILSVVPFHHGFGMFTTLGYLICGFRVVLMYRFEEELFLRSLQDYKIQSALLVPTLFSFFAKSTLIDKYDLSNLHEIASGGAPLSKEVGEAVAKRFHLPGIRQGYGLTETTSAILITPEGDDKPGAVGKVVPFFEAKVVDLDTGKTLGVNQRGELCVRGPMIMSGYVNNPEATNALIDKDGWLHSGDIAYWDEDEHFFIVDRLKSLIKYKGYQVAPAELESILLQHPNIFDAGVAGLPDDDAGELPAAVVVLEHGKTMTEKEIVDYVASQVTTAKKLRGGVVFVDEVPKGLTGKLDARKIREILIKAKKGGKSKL
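Biochemical qHTS of compounds, final roughly 60 µM downward over six points, against 10 nM purified firefly luciferase using Km concentrations of substrates (10 uM D-luciferin, 10 uM ATP) in Tris acetate pH 7.5 buffer; luminescence output.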
SMN2 splice up – SMN2 splice variant enhancement; Potency, µM (titrated, usually from 46.1 µM), for the others: at the highest dose activity change, positive = activation, hits mostly activators; HEK293 SMN2-luciferase splicing reporter, luminescence, 30-36 h; 210,000 tested, 2.8% active; note: % of control where 0% means no effect; nearly all actives have a fitted effect of over 55% in size
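qHTS luciferase splicing reporter: luminescence rises when SMN2 exon 7 is included in transfected HEK293 cells. Compound exposure lasted 30-36 h at 37C, with 4.5 mM final sodium butyrate as control, followed by a ONE-Glo read.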
The depositor's hits bear a star; u = inconclusive; x = not tested or not shown; [ ] = remark or other dose. Most compounds without a hit are left out; they make up all but 9.2% or so of the library. Calls come from the whole dose curve; as a rule, active = well fitted curve in the direction sought with a large enough effect; inconclusive = small, poorly fitted or top-dose-only effect, or another doubt; inactive = no such curve, though single readings can be large; an effect the other way counts as inactive or inconclusive. Potency is the fitted concentration of half-maximal effect.

SMILES	ELG1 repair inh	Rab9 prom act	ELG1 genotox	NPC1 promoter act	FLuc counter	SMN2 splice up
Cc1ccnc(NC(=O)Nc2ccc3c(c2)N(C)C(=O)CS3)c1	u	2.82µM*	u	3.55µM*	3.01µM*	11.2µM*
COc1ccc(-c2nc(-c3ccccc3)oc2NC(C)C)cc1	x	x	x	x	x	-8.6%
Cc1nc(N2CCOCC2)nc(N2CCCCC2C)c1[N+](=O)[O-] (stereo unspecified)	21.3%	-0.6%	-1.2%	0.0%	-0.9%	x
COCCN1Cc2cccc(C(=O)Nc3ccc(C)cc3)c2C1=O	-15.4%	-3.4%	-0.4%	-5.1%	u	x
COc1cc(S(=O)(=O)n2ccnc2C(C)C)ccc1Br	x	x	x	x	-15.0%	13.0%
O=C1NC(c2ccccc2)=CC(c2ccccc2O)N1 (stereo unspecified)	6.2%	0.3%	-14.9%	-5.2%	2.5%	x
COc1cccc(-c2c(C(=O)N/N=C/c3sccc3C)nnn2-c2nonc2N)c1	u	3.2%	-13.7%	0.1%	u	x
CC(C)(C)n1ncc2c(=O)n(CC(=O)NCc3ccccc3)cnc21	u	u	u	0.447µM*	4.78µM*	2.82µM*
COc1ccc(C(=O)Nc2ccc3oc(-c4cccnc4)nc3c2)cc1	x	x	x	x	u	-11.0%
CCC1(C)CC(=O)c2c(ccc3oc(C(=O)NCc4ccccc4)c(C)c23)O1 (stereo unspecified)	x	x	x	x	9.53µM*	22.4µM*
COc1ccc(OC)c(/C=C2\SC(=S)N(C(C(=O)O)c3ccccc3)C2=O)c1 (stereo unspecified)	-3.3%	-0.2%	-2.0%	6.4%	-8.6%	x
Cc1ccc2nc(-c3ccc(NC(=O)CN4CCN(c5ccccn5)CC4)cc3)sc2c1	u	u	u	u	10.7µM*	x
Cc1ccc2oc(Nc3nc(C)c(C)c(C)n3)nc2c1	u	2.51µM*	u	1.58µM*	10.7µM*	x
COc1cc(NC(=O)c2cccs2)ccc1NC(=O)Cc1ccccc1	u	2.8%	-4.3%	-0.7%	u	x
CC(=O)C1=C(C)N2CCN=C2S1	5.6%	-4.7%	0.0%	0.6%	-1.7%	x
CCOC(=O)C1CCCN(C(=O)COc2ccc(S(=O)(=O)N3CCOCC3)cc2)C1 (stereo unspecified)	0.1%	x	0.3%	x	x	x
Cn1cccc1/C=N/n1c(-c2ccc(C(C)(C)C)cc2)n[nH]c1=S	u	-5.4%	-0.9%	-1.5%	21.3µM*	-17.8%
COc1cc(C(=O)Nc2cccc(NC(=O)c3cccs3)c2)cc(OC)c1OC	8.2µM*	-2.1%	-3.2%	-6.7%	23.9µM*	x
Cc1ccc(-c2nn3c(C)nnc3c3ccccc23)cc1S(=O)(=O)NC(C)(C)CO	u	-11.5%	20.6µM*	-6.7%	4.9%	u
COc1ccc(-c2nc(NC(=O)c3cc(C(C)(C)C)nn3C)sc2C)cc1	8.2µM*	-3.2%	-8.9%	-5.0%	-7.8%	-42.6%
Nc1c(C(=O)Nc2ccc(Br)cc2)sc2nc(-c3ccco3)ccc12	8.4%	-3.7%	2.2%	23.2%	u	-29.0%
O=C(O)c1ccc(NC(=O)c2ccc3c(c2)C(=O)N(CC2CCCO2)C3=O)cc1 (stereo unspecified)	-4.5%	-1.8%	-1.3%	2.9%	u	x
CCSc1ncc(Cl)c(C(=O)Nc2sc(C(C)=O)c(C)c2C(=O)OC)n1	x	x	x	x	3.9%	3.0%
Cc1ccc(N=Nc2c(O)ccc3n[nH]nc23)cc1	u	u	u	1.58µM*	10.7µM*	x
O=C(O)c1ccccc1N/N=C/C1=C(N2CCOCC2)C(=C\c2ccccc2)/CC1	u	-2.4%	-3.2%	3.7%	u	x
SMILES	ELG1 repair inh	Rab9 prom act	ELG1 genotox	NPC1 promoter act	FLuc counter	SMN2 splice up
CCN1CCN(c2ccc(N=Cc3ccccc3O)cc2)CC1	-13.7%	0.8%	-1.4%	1.7%	21.3µM*	-1.0%
CCc1ccccc1NC(=O)COc1cccc2ccc(C)nc12	u	-0.8%	-7.5%	1.1%	1.3%	-7.5%
Cc1ccc(S(=O)(=O)N2CCCN(C(=O)c3cc4ccccc4[nH]3)CC2)cc1	26.3%	9.2%	4.9%	5.8%	19µM*	x
C=CCN1C(=O)C(=O)N(CC(=O)c2ccc3c(c2)CCCC3)C1=O	u	20.4%	6.4%	8.8%	-17.5%	x
CC(C)(C)c1nc2scc(-c3cccs3)c2c(=O)o1	13.6%	14.5%	-0.3%	0.4%	13.5µM*	x
CC(=O)Nc1ccc(S(=O)(=O)Oc2ccc(/C=C3\SC(N)=NC3=O)cc2)cc1	6.0%	-4.7%	0.7%	-3.1%	-1.8%	-4.3%
O=C(CCc1ccc(O)c(O)c1)N/N=C/c1ccc2c(c1)OCO2	5.8µM*	0.3%	-3.2%	-7.4%	u	x
Cc1cccnc1NC(=O)Nc1ccccc1	u	3.98µM*	u	u	10.7µM*	x
Nc1cccc2c1C(=O)N(CCOc1ccccc1F)C2=O	u	0.355µM*	0.411µM*	0.355µM*	0.757µM*	x
COc1cc(C#Cc2c(-c3cncn3C)n(C)c3ccc(-c4ccc5cc[nH]c5c4)cc23)cc(OC)c1	u	x	0.6%	x	x	x
CCOC(=O)N1CCN(C(=O)CC(C)S(=O)(=O)c2cc3c(cc2C)NC(=O)CO3)CC1 (stereo unspecified)	-5.4%	-0.2%	-1.2%	0.8%	3.3%	x
CC1=NN(c2ccccc2)C(=O)/C1=C/N(C)C	0.2%	-1.4%	0.1%	-2.9%	-16.7%	x
Cn1cc(CNC(=O)c2ccc3nc(Cc4ccccc4F)oc3c2)cn1	u	u	u	2.82µM*	23.9µM*	x
O=C(CCC1CCCC1)Nc1ccc(C(=O)NCc2cccnc2)cc1	16.4µM*	0.9%	2.2%	-2.0%	-7.5%	x
CCC(C)NC(=O)CNC(=O)c1nn(-c2ccc(OC)c(Cl)c2)c(=O)c2ccccc12 (stereo unspecified)	u	-3.8%	-5.6%	-3.1%	-10.5%	x
CCN1C(=O)[C@H]2[C@@H](c3ccc(C)cc3)N3C(=O)N(c4cccc(F)c4)C(=O)[C@@]3(C)[C@H]2C1=O	u	-6.0%	0.2%	0.5%	0.2%	x
COc1ccccc1-c1nc2cc3ccccc3cc2nc1-c1ccccc1OC	20.6µM*	8.4%	-3.3%	3.4%	1.6%	-34.2%
Cc1ccc(C2/C(=C(/O)c3cnn(-c4ccccc4)c3C)C(=O)C(=O)N2CCN2CCOCC2)o1 (stereo unspecified)	u	2.82µM*	5.8µM*	3.55µM*	21.3µM*	-51.7%
COC(=O)c1c(SC)nc2ccccc2c1OCc1ccc(C)cc1C	x	x	x	x	4.2%	x
O=C1CC2CCCN2C=C1I (stereo unspecified)	0.0%	x	2.9%	x	x	x
Cc1nc2c(N=Nc3ccccc3F)c(N)nn2c(N)c1C#N	3.7%	u	-1.1%	u	u	10.9%
